The results in this text go back to PubChem BioAssay (NCI).

This is part of a sample that, as a whole, favours compounds with a hit. Of some 79,000 tested, about 15% had one in any assay. A number with no mark means an inactive call. The source made the active and inactive calls. No stated cut-off is given here; in the data, active means growth inhibition above about 70%; inactive means the rest.

The assay in a line: NCI Yeast Anticancer Drug Screen. Data for the sgs1 mgt1 strain (AID 161).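 Further: 0% = growth of cultures given vehicle only.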 The conditions noted are these: S. cerevisiae sgs1 mgt1 strain, at 50.0 µM, stronger effect = higher value. The procedure, abridged: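 This yeast growth screen uses a strain with defined DNA-repair lesions; compound-treated growth is compared with vehicle-treated growth.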
Consider `O=[N+]([O-])c1ccc(-c2nnc(C34CC5CC(CC(C5)C3)C4)o2)cc1`, for which the growth inhibition is -13.4%.
The figure for `Clc1cccc(Cl)c1C1SCc2nc3ncccc3n21` (stereo not given) is 34.4%.
The figure for `COc1c2ccoc2c(OC)c2oc(=O)ccc12` is 11.7%; for `N#Cc1cccc(O)c1` it is -2.45%; for `CCOC(=O)c1c(SC(=O)c2ccc(C(C)(C)C)cc2)n(-c2ccccc2)c(=S)n(-c2ccccc2)c1=O` it is 26.8%.
Take `CCOC(=O)/C=C/c1ccc(OCC)cc1`: the growth inhibition is -7.15%.
The figure for `O=C(c1ccc(F)cc1)c1ccc2ccccc2c1C(=O)O` is 13.1%.
As for `CC(=O)O[C@H]1CC[C@@]2(C)[C@@H](CC[C@@H]3[C@@H]2CC[C@]2(C)[C@@H](C(=O)CCC(F)(F)F)CC[C@@H]32)C1`, the figure is 33.6%; as for `Nc1cc(=O)[nH]c(NCCCC(N)C(=O)O)n1` (stereo not given), 6.55%; as for `O=[N+]([O-])c1cc(Br)c2ccccc2c1`, 6.45%.
The figure for `Cc1ccc(-n2cnc3c(Cl)ncnc32)cc1[N+](=O)[O-]` is 15.1%; for `C/C(=N\NC(=S)NC(C)C)c1nc2ncccc2[nH]1` it is -56.6%.
With `Cc1ccc(COC(=O)Nc2ccc(C)c(NC(=O)OCc3ccc(C)cc3)c2)cc1`, the growth inhibition is 11.7%.
With `NCCSS(=O)(=O)CCN`, the growth inhibition was 18.4%.
The figure for `CN(/N=C/c1ccccc1)c1nnnn1-c1ccccc1` is -5.85%.
For the molecule `CCOC(CCCl)c1ccc(C)cc1` (stereo not given), the growth inhibition is -20.4%.
The figure for `CCOc1cc(N)nc(N)n1` is 7.15%; for `O=C1CSC(c2ccc(Br)cc2)N1c1nncs1` (stereo not given) it is 18.2%.
For the molecule `O/N=C1\CCCCC1C(NO)c1ccccc1` (stereo not given), the growth inhibition is -7.9%.
As for `CN(/N=C/c1cccs1)c1ccc([N+](=O)[O-])cc1[N+](=O)[O-]`, the figure is 7.05%; as for `CN(C)CC1OCCc2ccccc21` (stereo not given), 3.75%; as for `C/C(=N\N=Nc1ccc(N(C)C)cc1)c1ccccc1`, -5.25%.
The figure for `NC(=S)NNC(=S)NC(=O)c1ccco1` is 5.05%; for `O=C1CCN2CCC(=O)c3c2c(cc2ccccc32)N1` it is -4.45%.
As for `CC1(C)C(=O)N2c3ccccc3C3(CC(N4C(=O)c5ccccc5C4=O)C(=O)O3)C2N1C(=O)OCc1ccccc1` (stereo not given), the figure is 9.35%; as for `O=C(Nc1ccc([N+](=O)[O-])cc1)Nc1nccnn1`, 10.6%.
Consider `CN(NC(=O)CCCl)C1=NCCN1`, for which the growth inhibition is -3.95%.
Consider `Cc1cc(N=Nc2ccc(N=Nc3ccc(S(=O)(=O)O)cc3)cc2)cc(C(=O)O)c1O`, for which the growth inhibition is -2.85%.
The figure for `O=[N+]([O-])c1cc(Cl)c(Cl)c(Cl)c1Cl` is -1%; for `O=C1C(c2ccccc2)C(c2ccccc2)C(c2ccccc2)C1c1ccccc1` (stereo not given) it is 15.9%.
`O=[N+]([O-])c1ccc(-c2ccccc2CO)cc1`: the growth inhibition was -25.6%.
The figure for `CCCC(O)C(=O)C(CCC)N(CC)CC` (stereo not given) is 6.65%.
As for `O=C(NCCNc1ccccc1)C12CC3CC(CC(C3)C1)C2`, the figure is -3.9%; as for `Clc1ccc([I+]c2ccc(Cl)cc2)cc1`, 97.5% (active).
The figure for `[N-]=[N+]=NS(=O)(=O)CCc1ccc(Cl)cc1` is -12.4%; for `CCCCC(CC)C(C(C)=O)N(C)C` (stereo not given) it is 13.1%.
Regarding `CCC1(C)CC(C)(C)c2ccc(C)cc21` (stereo not given), the growth inhibition is -6.4%.
The figure for `Brc1cccc2c(SCCCCCCSc3c4ccccc4nc4c(Br)cccc34)c3ccccc3nc12` is -18.8%; for `O=C(O)c1[nH]ncc1[N+](=O)[O-]` it is -5.05%; for `O=C(O)CCBr` it is 44.5%.
